High-throughput results deposited in PubChem by several laboratories.
Compounds with a hit are over-represented: about 2.2% of the library has one in this group of screens.
NCF1 inh: inhibitors of human p47phox binding; 220,000 tested, 0.53% active; inhibition, % at 24.7 µM; p47phox/p22phox peptide binding, fluorescence polarization, 2 h; P14598;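 active = inhibition above about 30%, limit read from the data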;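 also: 0% = p47phox with labelled peptide and 100% = labelled peptide alone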
Target sequence (P14598 whole entry, looked up): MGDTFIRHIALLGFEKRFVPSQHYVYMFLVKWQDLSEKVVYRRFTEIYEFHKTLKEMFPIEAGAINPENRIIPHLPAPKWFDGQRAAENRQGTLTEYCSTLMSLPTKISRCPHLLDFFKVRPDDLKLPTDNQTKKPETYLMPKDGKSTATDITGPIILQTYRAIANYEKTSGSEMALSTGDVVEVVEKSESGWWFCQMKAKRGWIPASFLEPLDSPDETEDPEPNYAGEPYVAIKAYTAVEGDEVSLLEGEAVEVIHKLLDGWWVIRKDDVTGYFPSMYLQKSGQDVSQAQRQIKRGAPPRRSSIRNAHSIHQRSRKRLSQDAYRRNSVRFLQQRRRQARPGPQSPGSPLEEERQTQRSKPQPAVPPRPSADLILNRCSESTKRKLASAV
Ins promoter up: MIN6 insulin promoter up-regulation; MIN6 insulin promoter-GFP reporter, high-content imaging; active compounds read high; z-score at 5 µM; 190,000 tested, 0.3% active; AID 1625;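 active = z-score above 3 at 5 µM with at least 500 cells counted in the well; inconclusive = wells under 500 cells, flagged as cytotoxic or low count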
Autophagy mod: modulators of autophagy; 190,000 tested, 0.98% active; calls only at 10 µM (by protocol); MEF GFP-LC3 puncta imaging; test concentration mostly 10 µM;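 active = percentage of spot-positive cells more than 3 SD above its plate mean, without a fluorescence outlier flag or 80% toxicity; inconclusive = no clear call, values can overlap the other calls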;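 also: spot-positive cell cutoff set from DMSO-treated cells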
Arbovirus anti: arbovirus infection inhibition; inhibition, % at 10 µM; 200,000 tested, 0.37% active; arbovirus infection cell-based antiviral screen; in the data active = inhibition above about 30%
Efa HMGR inh: E. faecalis class II HMG-CoA reductase inhibition; purified E. faecalis HMGR, NADPH absorbance 340 nm kinetic; 190,000 tested, 0.41% active; inhibition, % at 10 µM; AID 1066;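 active = inhibition above a set limit, the median over all tested compounds plus 3 SD, cut at about 9.5% in these data; inconclusive = no clear call, values can overlap the other calls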;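 also: enzyme runs in reverse so mevalonate oxidation gives rising NADPH absorbance; 0% = complete reaction with DMSO and 100% = background rate lacking mevalonate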
DTT redox prof: compounds producing H2O2 with reducing agent – biochemical, NIH compound library profiling, artefact control for MLSCN library redox annotation, primary screen. DTT-dependent redox cycling H2O2, phenol red/HRP absorbance; 100% = 100 µM peroxide control, 0% = buffer. activation, % at 10 µM. 200,000 tested, 0.03% active;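 active = activation of at least 50% relative to the plate's high and low controls in the primary single-dose screen; inactive = activation below 50%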;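 also: compound incubated with DTT at 0.8 mM final as the reducing agent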
An asterisk follows results filed as active.

COC(=O)c1sccc1N/N=C/c1cccc(Oc2ccccc2)c1 was read as NCF1 inh -5, Ins promoter up 0.73, Autophagy mod inactive, Arbovirus anti 5, Efa HMGR inh -2 and DTT redox prof 1.
`Cc1cc(N2CCN(S(=O)(=O)c3ccc4ccccc4c3)CC2)n2ncnc2n1` gave NCF1 inh -5, Ins promoter up -0.08, Autophagy mod active, Arbovirus anti 15, Efa HMGR inh 3 and DTT redox prof -1.
`CN1CCC(N(C)CC(C)(C)NS(=O)(=O)c2ccccc2)CC1` gave NCF1 inh -33 and Ins promoter up -0.15.
Cc1ccccc1C(=O)Nc1nncs1 was read as NCF1 inh 3, Ins promoter up -0.12, Autophagy mod inactive, Arbovirus anti 4, Efa HMGR inh 2 and DTT redox prof -2.
`COc1ccc(OC)c(CC(NC(C)=O)C(=O)NC2CCN(c3nc(OC)nc(OC)n3)CC2)c1` (centres undefined) gave NCF1 inh -1, Ins promoter up 0.09, Autophagy mod inactive, Arbovirus anti 6, Efa HMGR inh -6 and DTT redox prof 0.
`CCOC(=O)c1c(NC(=O)CSc2nnc(-c3ccc(C)cc3)o2)sc(C(C)=O)c1C` gave NCF1 inh -19, Autophagy mod inactive, Arbovirus anti -3, Efa HMGR inh -3 and DTT redox prof 0.
Screening COc1ccc(-c2nnn(CC(=O)NCc3ccc4c(c3)OCO4)n2)cc1OC returned NCF1 inh 34*, Autophagy mod inactive, Arbovirus anti 13, Efa HMGR inh 0 and DTT redox prof 0.
For COc1ccc(/C=N/Nc2ccc(C(=O)O)cc2)cc1Br the results were NCF1 inh -12, Ins promoter up -0.06, Autophagy mod inactive, Arbovirus anti 13, Efa HMGR inh 1 and DTT redox prof 0.
For COc1ccc(-c2csc(NC(=O)c3cccs3)c2C(=O)O)cc1OC the results were NCF1 inh -12, Ins promoter up -0.92, Autophagy mod inactive, Arbovirus anti 24, Efa HMGR inh -4 and DTT redox prof -1.
Cc1cccc(NC(=O)c2sc3nc(N)c(C#N)cc3c2N)c1 was read as NCF1 inh -34, Ins promoter up -0.92, Autophagy mod inactive, Arbovirus anti -2, Efa HMGR inh -10 and DTT redox prof 0.
Screening O=[N+]([O-])c1ccc(C2Oc3ccccc3C3CC(c4ccccc4)=NN32)s1 (centres undefined) returned NCF1 inh -43, Ins promoter up 0.69, Autophagy mod active, Arbovirus anti -33, Efa HMGR inh -3 and DTT redox prof 0.
Screening N#C/C(=C\C=C\c1ccccc1)c1nc(-c2ccc3c(c2)OCO3)cs1 returned NCF1 inh -101, Ins promoter up 0.42, Autophagy mod active, Arbovirus anti -9, Efa HMGR inh -2 and DTT redox prof 1.
`O=C(N/N=C/c1ccccc1)c1n[nH]c2c1CCCC2` gave NCF1 inh -11, Ins promoter up 0.13, Autophagy mod inactive, Arbovirus anti -3, Efa HMGR inh -9 and DTT redox prof 0.
For CCc1nc2ccccc2c(C(=O)OCC(=O)NCCCN2CCCC2=O)c1C the results were NCF1 inh -9, Ins promoter up -0.66, Autophagy mod inactive, Arbovirus anti 7, Efa HMGR inh 1 and DTT redox prof 0.
CCSc1nnc(NC(=O)c2ccccc2)s1 was read as NCF1 inh -8, Ins promoter up 0.02, Autophagy mod inactive, Arbovirus anti 8, Efa HMGR inh -1 and DTT redox prof 1.
For O=C1N/C(=C/c2ccc(N3CCCC3)cc2)C(=O)N1c1ccccc1 the results were NCF1 inh 4, Ins promoter up 0.57, Autophagy mod active, Arbovirus anti -18, Efa HMGR inh 0 and DTT redox prof 1.
For O=C(Cn1nc([N+](=O)[O-])nc1Br)NC(c1ccccc1)c1ccccc1 the results were NCF1 inh 2, Autophagy mod inactive, Arbovirus anti 11, Efa HMGR inh -2 and DTT redox prof 0.
Screening COc1ccc2c(c1)cc(C(=O)O)n2C returned NCF1 inh -5, Ins promoter up 0.07, Autophagy mod inactive, Arbovirus anti 4, Efa HMGR inh -2 and DTT redox prof -3.
Cc1cc(O)ccc1Nc1nc2ccccc2nc1Nc1ccc(O)cc1C was read as NCF1 inh 56*, Ins promoter up -0.74, Autophagy mod inactive, Arbovirus anti -39, Efa HMGR inh -4 and DTT redox prof 1.
For Cc1ccc([N+](=O)[O-])cc1NC(=O)c1cccs1 the results were NCF1 inh 3, Ins promoter up 3.2*, Autophagy mod inactive, Arbovirus anti 6, Efa HMGR inh -2 and DTT redox prof 0.
`O=C(NCCCN1CCCCCC1)C1CC(=O)N(CCc2ccccc2)C1` (centres undefined) gave NCF1 inh 55*, Ins promoter up -1.4, Autophagy mod inactive, Arbovirus anti 10, Efa HMGR inh -5 and DTT redox prof -3.
Screening O=c1/c(=C/c2cn(-c3ccccc3)nc2-c2ccc(F)cc2)sc2nc3ccccc3n12 returned NCF1 inh 2, Ins promoter up 0.31, Autophagy mod inactive, Arbovirus anti 1, Efa HMGR inh 0 and DTT redox prof -3.
O=C(NCc1cccs1)c1ccc(N2CCCCC2)nc1 was read as NCF1 inh -19, Ins promoter up 3.4*, Autophagy mod inactive, Arbovirus anti -8, Efa HMGR inh -3 and DTT redox prof 1.
Screening O=[N+]([O-])c1cnccc1Nc1cccc(F)c1 returned NCF1 inh -3, Autophagy mod inactive, Arbovirus anti 18, Efa HMGR inh 5 and DTT redox prof -1.
`C[C@@H]1CN(Cc2nc(-c3cccs3)no2)C[C@H](C)O1` gave NCF1 inh 6, Ins promoter up 0.73, Autophagy mod active, Arbovirus anti -3, Efa HMGR inh -3 and DTT redox prof 0.
O=C(CCl)N=c1sccn1Cc1cccc2ccccc12 was read as NCF1 inh -5, Ins promoter up -0.72, Autophagy mod inactive, Arbovirus anti 31*, Efa HMGR inh -7 and DTT redox prof 0.
Screening C/C(=N\NC(=O)c1cc(-c2cccs2)nc2ccccc12)c1ccccn1 returned NCF1 inh 8, Ins promoter up -6.2, Autophagy mod active, Arbovirus anti -23, Efa HMGR inh -1 and DTT redox prof -2.
Cc1ccc([N+](=O)[O-])cc1NC(=O)C[n+]1ccccc1 was read as NCF1 inh -2, Ins promoter up 1.5, Autophagy mod inactive, Arbovirus anti 26, Efa HMGR inh 13* and DTT redox prof 0.
